Results on 28 compounds are retold here after PubChem BioAssay.

The target in this test is Focal adhesion kinase 1 (Homo sapiens) (UniProt Q05397). Description: PTK2 protein binding on printed compound slides – biochemical, small-molecule microarray, 635/667 nm fluorescence, BSA, DTT, primary screen (AID 1130).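 Also: composite of spot emission at 667 nm and signal to noise over triplicate slides.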 The note with it: 635 nm fluorescence, higher = more signal.
Sequence of Focal adhesion kinase 1 (Homo sapiens) (Q05397 whole entry, looked up): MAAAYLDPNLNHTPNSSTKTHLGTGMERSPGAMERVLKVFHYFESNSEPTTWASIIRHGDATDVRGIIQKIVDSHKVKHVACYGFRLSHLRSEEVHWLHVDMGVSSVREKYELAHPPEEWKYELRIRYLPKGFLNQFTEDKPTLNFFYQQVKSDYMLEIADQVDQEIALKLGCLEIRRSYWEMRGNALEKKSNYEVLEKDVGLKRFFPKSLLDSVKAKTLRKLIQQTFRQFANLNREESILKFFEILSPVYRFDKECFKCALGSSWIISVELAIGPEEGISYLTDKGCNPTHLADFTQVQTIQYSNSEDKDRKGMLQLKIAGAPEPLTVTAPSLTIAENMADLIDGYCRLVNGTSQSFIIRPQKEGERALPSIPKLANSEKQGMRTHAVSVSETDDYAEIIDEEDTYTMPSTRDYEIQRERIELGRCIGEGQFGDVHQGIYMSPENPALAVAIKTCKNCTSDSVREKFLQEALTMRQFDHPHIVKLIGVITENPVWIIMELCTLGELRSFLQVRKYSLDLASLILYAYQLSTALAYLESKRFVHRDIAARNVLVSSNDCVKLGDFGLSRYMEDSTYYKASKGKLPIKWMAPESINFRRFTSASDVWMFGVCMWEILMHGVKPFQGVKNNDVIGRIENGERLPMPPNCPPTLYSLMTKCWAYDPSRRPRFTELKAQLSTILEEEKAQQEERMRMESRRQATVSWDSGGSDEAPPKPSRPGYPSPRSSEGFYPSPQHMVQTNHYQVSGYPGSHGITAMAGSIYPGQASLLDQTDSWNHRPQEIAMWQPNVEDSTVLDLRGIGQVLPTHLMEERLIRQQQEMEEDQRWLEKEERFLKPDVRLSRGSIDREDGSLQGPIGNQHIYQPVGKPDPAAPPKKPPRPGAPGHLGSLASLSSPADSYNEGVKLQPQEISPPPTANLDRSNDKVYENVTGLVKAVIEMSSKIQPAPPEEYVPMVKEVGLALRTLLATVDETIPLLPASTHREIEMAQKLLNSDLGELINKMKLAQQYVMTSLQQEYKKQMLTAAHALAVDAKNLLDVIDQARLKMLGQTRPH
`C[C@@H]1ON(c2ccccc2)[C@H](c2ccccc2)[C@H]1C(=O)O` came in with a composite z-score of 0.209.

`C[C@]1(C(=O)O)c2ccccc2C(=O)N(Cc2cc(F)cc(C(F)(F)F)c2)[C@H]1c1ccc(CO)cc1`: the composite z-score was 0.263.

In turn, `COCCOC(=O)N1C(=O)[C@@]2(c3cc(C#CCCO)ccc31)[C@H](c1ccccc1OCCO)N1[C@H](c3ccccc3)[C@H](c3ccccc3)OC(=O)[C@H]1[C@@H]2C(N)=O` yielded a composite z-score of 0.621.

With `O=C1[C@H]2C=C(I)[C@H](C[C@@H]2OCCCCCCO)[C@@]12CO2`, the composite z-score was -0.0716.

`C=CCOC(=O)[C@@H]1[C@H]2C(=O)O[C@H](c3ccccc3)[C@H](c3ccccc3)N2[C@H](c2ccc(OCCOC(=O)[C@H]3C[C@H]4C(=O)N[C@@H](CCCCN(C)C)C(=O)N4[C@H]3c3ccc(O)cc3)cc2)[C@@]12C(=O)Nc1ccc(I)cc12` displayed a composite z-score of 1.03.

On to `O=C(NCc1ccccc1)[C@@H]1c2ccccc2C(=O)N(Cc2cc(C(F)(F)F)cc(C(F)(F)F)c2)[C@H]1c1ccc(CO)cc1`, for which the composite z-score worked out at 0.576.

On to `CCCC[C@H]1C[C@@H]1[C@@H]1N(C(C)=O)[C@H](c2cccc(OC)c2)CC12CC2`, for which the composite z-score worked out at 0.17.

`CCOC(=O)C1=CCC(c2cc3ccccc3[nH]2)N(CCN2CC(C(=O)OCC)=CCC2c2cc3ccccc3[nH]2)C1` (stereo not drawn): the composite z-score was 0.142.

Regarding `C=C(CCCC)/C(=C/C[C@H](OC(C)=O)c1cccc(OCCO)c1)c1cnc2ccccc2c1`, the composite z-score is -0.494.

In turn, `CCCN1C(=O)[C@@]2(c3ccc([N+](=O)[O-])cc3)CC(=O)N(CC34CC5CC(CC(C5)C3)C4)[C@@H]2c2ccc(CO)cc21` gave a composite z-score of 0.195.

As to `COc1ccc(C(O)C2C=CC3C(=O)N(c4ccccc4)C(=O)C3N2Nc2ccc(C#N)cc2)cc1OCc1ccccc1` (stereo not drawn), the composite z-score was found to be 1.3.

The compound `CC(C)NC(=O)[C@@]1(c2ccc([N+](=O)[O-])cc2)CC(=O)N(CC23CC4CC(CC(C4)C2)C3)[C@@H]1c1ccc(CO)cc1` had a composite z-score of 0.601.

`CC1=C([C@H](O)CCc2ccccc2)[C@H](CO)n2c(=O)n(-c3ccccc3)c(=O)n2C1`: the composite z-score was -0.168.

As for `O=C(NC1CC1)[C@@H]1c2ccccc2C(=O)N(Cc2cc(C(F)(F)F)cc(C(F)(F)F)c2)[C@H]1c1ccc(CO)cc1`, the composite z-score was 0.052.

For the compound `COC(=O)[C@@]1(Cc2ccccc2)N=C(c2ccc(OCCCO)cc2)O[C@H]1c1ccccc1CN=[N+]=[N-]`, the composite z-score is 0.291.

In the case of `O=C1c2ccccc2[C@@]2(Cc3ccccc3N(Cc3ccccc3)C2=O)[C@H](c2ccc(CO)cc2)N1Cc1ccccc1Cl`, the composite z-score is -0.0858.

In turn, `CC(C)C[C@H]1NC(=O)C([C@@H](C)OCc2ccccc2)NC(=O)[C@@]23C(=O)N[C@@H](Cc4ccccc4)C2[C@H](C)[C@@]2(C)O[C@H]2C3/C=C/C/C=C\CNC1=O` (stereo partly drawn) returned a composite z-score of 0.231.

`CC(C)=CCCC(C)=CC(O)C1C=CC2C(=O)NC(=O)C2N1Nc1ccc(Cl)cc1Cl` (stereo not drawn) registered a composite z-score of 1.15.

`CCCCC(=C=CC[C@H](O)c1ccc(CO)o1)CCO` showed a composite z-score of 0.323.

`CCOC(=O)C1=CC[C@@H](c2ccccc2)N(S(=O)(=O)c2ccc(C)cc2)[C@H]1c1ccccc1I` showed a composite z-score of 0.475.

Regarding `[N-]=[N+]=Nc1ccccc1[C@@H]1OC(c2ccc(OCCCO)cc2)=N[C@]1(CCS(=O)(=O)c1ccccc1)C(=O)NCC(O)CO` (stereo partly drawn), the composite z-score was 0.131.

As for `N#Cc1ccc(NN2C(C(O)C3CC=CCC3)C=CC3C(=O)N(c4ccccc4)C(=O)C32)cc1` (stereo not drawn), the composite z-score was 0.534.

For the compound `CC(C)C[C@@H]1NC(=O)[C@@]23C(=O)N[C@@H](Cc4ccccc4)C2[C@H](C)[C@@]2(C)O[C@H]2C3/C=C/C/C=C\CNC(=O)CNC1=O` (stereo partly drawn), the composite z-score was -0.0353.

For the compound `COc1ccc([Si](C)(C)[C@H]2[C@H](CC(=O)N3CCC[C@H]3CO)O[C@@]3(C(=O)N(Cc4ccc(N5CCCCC5=O)cc4)c4ccccc43)[C@@H]2C)cc1`, the composite z-score was 0.516.

`C=CCC(OC(C)=O)[C@@H]1[C@@H](N(Cc2cccc3ccccc23)C(=O)Cc2ccc(OC)cc2)c2cc(OCCCO)ccc2N1C(=O)c1ccc2ccccc2c1` (stereo partly drawn) returned a composite z-score of 0.321.

In the case of `NC(=O)NCC#Cc1ccc2c(c1)[C@]1(C(=O)N2)[C@H](c2ccc(OCCO)cc2)N2[C@H](c3ccccc3)[C@H](c3ccccc3)OC(=O)[C@H]2[C@@H]1C(=O)O`, the composite z-score is -0.333.

In the case of `O=C1O[C@H](c2ccccc2)[C@H](c2ccccc2)N2[C@H]1[C@@H](C(=O)N1CCN(c3ncccn3)CC1)[C@]1(C(=O)Nc3ccc(C#CCCO)cc31)[C@H]2c1ccc(O)cc1`, the composite z-score was 1.38.

In the case of `C=C(CCCC)/C(=C/C[C@H](OC(=O)c1ccncc1)c1cccc(OCCO)c1)c1cnc2ccccc2c1`, the composite z-score came out at 0.469.
